Drawing on PubChem BioAssay (NCATS), this text covers activity, negative = cell killing and Potency for 23 molecules.

“And” between values parts separate entries of the source, which are not always exact repeats. Equal entries are not always repeated. Inconclusive results are not listed. Unmarked numbers belong to inactive results. The source made the active and inactive calls. Calls follow the shape of the dose curve; as a rule, active = well fitted inhibition curve with a large enough effect; inconclusive = small, poorly fitted or top-dose-only effect; inactive = flat fitted curve, though single readings scatter.

The nature of test [1]: Drug repurposing screens with cells derived from glioblastoma tumor samples (AID 1345199). Also: nearly all actives have a fitted effect of over 40% in size. As to conditions: GBM patient neurospheres viability, ATP luminescence, 48 h. The method, boiled down: (§1)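 Four patient lines of CD133+ GBM neurospheres were screened at several concentrations; hits were retested in those lines plus three slower-growing GBM lines, using 48-hour treatment and ATP-based viability.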

The subject of a further test is astro (control astrocytes). Described as above. Conditions: viability, ATP luminescence, 48 h; series mostly up to 45.9 µM. The method, boiled down: as §1
The mark [2] stands for this setting: at 45.9 µM (top of the series), tumour line B.
Setting [3] is: at 45.9 µM (top of the series), tumour line D.
[4] abbreviates: at 46 µM (top of the series), tumour line A.
The mark [5] stands for this setting: at 46.1 µM (top of the series), tumour line C.
Where [6] appears, read: at 20 µM (top of the series), tumour line C.
[7] abbreviates: at 21.2 µM (top of the series), tumour line B.
Setting [8] is: at 21.2 µM (top of the series), tumour line D.
[9] abbreviates: at 21.3 µM (top of the series), tumour line A.
% is scaled to controls: 0 for no effect and ±100 for the full control effect; potency is read from the fitted curve at half-maximal effect.

As to `Nc1ncnc2c1ncn2[C@@H]1O[C@H](COP(=O)(O)OP(=O)(O)OP(=O)(O)O)[C@@H](O)[C@H]1O`, the activity, negative = cell killing in test [1] (setting [2]) was 15.4%; in test [1] (setting [3]), -9.21%; in test [1] (setting [4]), -1.48%; in test [1] (setting [5]) it was 38.9%. For the same molecule, the Potency entry in the test on astro is “inactive”.

As to `O=S(=O)(O)O`, the activity, negative = cell killing was 3.03% in test [1] (setting [2]), -20.1% in test [1] (setting [3]), -0.209% in test [1] (setting [4]) and -1.26% in test [1] (setting [5]). Further, the Potency result in the test on astro was “inactive”.

Take `O=C(O)c1cc(O)c2c(c1)[O][Bi][O]2`: the activity, negative = cell killing in test [1] (setting [2]) is -11.9%; in test [1] (setting [3]) it was -5.77%; in test [1] (setting [4]), -19.4%; in test [1] (setting [5]) it was 3.44%. Further, the Potency entry in the test with astro was “inactive”.

On to `CCC(=O)O[C@@H]1CC(=O)O[C@H](C)C/C=C/C=C/[C@H](O)[C@H](C)C[C@H](CC=O)[C@H](O[C@@H]2O[C@H](C)[C@@H](O[C@H]3C[C@@](C)(O)[C@@H](OC(=O)CC)[C@H](C)O3)[C@H](N(C)C)[C@H]2O)[C@H]1OC`, for which the activity, negative = cell killing in test [1] (setting [6]) is 18.5%; in test [1] (setting [7]), -16.2%; in test [1] (setting [8]) it was -1.85%; in test [1] (setting [9]), -24.3%. Also, the Potency entry with astro is “inactive”.

`CCCCC(=O)N(Cc1ccc(-c2ccccc2-c2nn[nH]n2)cc1)[C@@H](C(=O)O)C(C)C`: the activity, negative = cell killing in test [1] (setting [2]) was 2.85%; in test [1] (setting [3]), -14.3%; in test [1] (setting [4]) it was -22.5%; in test [1] (setting [5]), 9.38%. Moreover, the Potency entry in the test with astro was “inactive”.

Regarding `COC(=O)CCC(=O)CN`, the activity, negative = cell killing was -21.7% in test [1] (setting [2]), -18.7% in test [1] (setting [3]), -28.4% in test [1] (setting [4]) and -13.1% in test [1] (setting [5]). Also, in the test with astro, the Potency result was “inactive”.

Take `Cc1cc(C(=O)NNCc2ccccc2)no1`: the activity, negative = cell killing is -3.86% in test [1] (setting [6]), -7.11% in test [1] (setting [7]), -19.1% in test [1] (setting [8]) and -21.8% in test [1] (setting [9]). The Potency entry in the test on astro is “inactive”.

Turning to `CC1(C)S[C@@H]2[C@H](NC(=O)C(C(=O)O)c3ccsc3)C(=O)N2[C@H]1C(=O)O` (stereo not given in full), the activity, negative = cell killing was 5.71% in test [1] (setting [2]), -0.709% in test [1] (setting [3]), 0.915% in test [1] (setting [4]) and -15.8% in test [1] (setting [5]). The Potency result in the test with astro was “inactive”.

`CCOC(=O)O[C@]1(C(=O)COC(=O)CC)CC[C@H]2[C@@H]3CCC4=CC(=O)C=C[C@]4(C)[C@H]3[C@@H](O)C[C@@]21C`: the activity, negative = cell killing is 2.55% in test [1] (setting [6]), -5.02% in test [1] (setting [7]), -9.53% in test [1] (setting [8]) and -19.6% in test [1] (setting [9]). The Potency entry in the test on astro is “inactive”.

Consider `C[C@]12CCC(=O)C=C1CC[C@@H]1[C@@H]2[C@@H](O)C[C@@]2(C)[C@H]1CC[C@]2(O)C(=O)COP(=O)(O)O`, for which the activity, negative = cell killing in test [1] (setting [2]) was -5.72%; in test [1] (setting [3]), -20.1%; in test [1] (setting [4]), -14%; in test [1] (setting [5]) it was -20.1%. In the test with astro, the Potency result is “inactive”.

As to `C[C@]12O[C@H](C[C@]1(O)CO)n1c3ccccc3c3c4c(c5c6ccccc6n2c5c31)CNC4=O`, the activity, negative = cell killing in test [1] (setting [5]) was -97.6%. Moreover, the Potency in test [1] (tumour line A) is 7.08 µM (active); in test [1] (tumour line B), 4.47 µM (active); in test [1] (tumour line D) it was 3.16 µM (active); in the test with astro it was 0.447 µM (active).

Take `CC(=O)OCC(=O)[C@@]1(O)CC[C@H]2[C@@H]3C[C@H](C)C4=CC(=O)C=C[C@]4(C)[C@H]3[C@@H](O)C[C@@]21C`: the activity, negative = cell killing in test [1] (setting [2]) is -16.5%; in test [1] (setting [3]) it was -18.9%; in test [1] (setting [4]), -15.4%; in test [1] (setting [5]), 1.15%. For the same molecule, in the test with astro, the Potency result was “inactive”.

`Cc1cn([C@H]2C[C@H](O)[C@@H](CO)O2)c(=O)[nH]c1=O`: the activity, negative = cell killing was -14.8% in test [1] (setting [2]), 6.82% in test [1] (setting [3]), -23.5% in test [1] (setting [4]) and -19.1% in test [1] (setting [5]). Besides, in the test on astro, the Potency entry was “inactive”.

Take `CN1C(=O)CN2CCc3ccccc3C2c2cc(Cl)ccc21` (stereo not given): the activity, negative = cell killing in test [1] (setting [2]) is -19.8%; in test [1] (setting [3]), -13.4%; in test [1] (setting [4]), -22.5%; in test [1] (setting [5]), -33.9%. Besides, the Potency result with astro is “inactive”.

As for `CC(=O)O[C@]1(C(C)=O)CC[C@H]2[C@@H]3CCC4=CC(=O)CC[C@]4(C)[C@@]3(F)[C@@H](O)C[C@@]21C`, the activity, negative = cell killing was -7.13% in test [1] (setting [2]), -7.73% in test [1] (setting [3]), 6.04% in test [1] (setting [4]) and 8.8% in test [1] (setting [5]). For the same molecule, the Potency result in the test on astro was “inactive”.

Turning to `CC(Oc1ccccc1)C(=O)N[C@@H]1C(=O)N2[C@@H]1SC(C)(C)[C@@H]2C(=O)O` (stereo not given in full), the activity, negative = cell killing in test [1] (setting [6]) was 1.64%; in test [1] (setting [7]), -4.78%; in test [1] (setting [8]), -2.95%; in test [1] (setting [9]), 2.19%. Further, in the test on astro, the Potency entry is “inactive”.

Regarding `CN(C)CC/C=C1/c2ccccc2CSc2ccccc21`, the values for the activity, negative = cell killing in test [1] (setting [6]) and in test [1] (setting [7]) were -1.3% and -26.2%, respectively. The Potency in test [1] (tumour line A) and in test [1] (tumour line D) was 12.6 µM (active) each time. Moreover, the Potency result in the test on astro was “inactive”.

Consider `NCc1ccccc1CC(=O)N[C@@H]1C(=O)N2C(C(=O)O)=C(CSc3nnnn3CC(=O)O)CS[C@H]12`, for which the activity, negative = cell killing was -8.3% in test [1] (setting [6]), -4.52% in test [1] (setting [7]), -30% in test [1] (setting [8]) and -23.4% in test [1] (setting [9]). Also, the Potency result in the test with astro was “inactive”.

As for `CNC(C)[C@@H]1CC[C@@H](N)[C@@H](O[C@H]2[C@H](O)[C@@H](O[C@H]3OC[C@](C)(O)[C@H](NC)[C@H]3O)[C@H](N)C[C@@H]2N)O1` (stereo not given in full), the activity, negative = cell killing in test [1] (setting [6]) is -7.4%; in test [1] (setting [7]), -11.6%; in test [1] (setting [8]) it was 12.7%; in test [1] (setting [9]), -18.8%. The Potency result with astro was “inactive”.

Consider `C=CCSSSCC=C`, for which the activity, negative = cell killing in test [1] (setting [2]) was -7.75%; in test [1] (setting [3]) it was -21.3%; in test [1] (setting [4]) it was -14.2%; in test [1] (setting [5]), -8.17%. The Potency result in the test with astro is “inactive”.

Regarding `Cc1c(C)c2c(c(C)c1O)CC[C@@](C)(CCC[C@H](C)CCC[C@H](C)CCCC(C)C)O2`, the activity, negative = cell killing in test [1] (setting [2]) is -3.57% and 0.952%; in test [1] (setting [3]) it was -15.8% and 5.62%; in test [1] (setting [4]) it was -28.9%; in test [1] (setting [5]), -17.8% and 12.9%. The Potency result with astro was “inactive”.

For `CC(C)(C)C(=O)OCOC(=O)[C@@H]1N2C(=O)[C@@H](N=CN3CCCCCC3)[C@H]2SC1(C)C`, the activity, negative = cell killing is -7.48% in test [1] (setting [6]), -4.41% in test [1] (setting [7]), 17.4% in test [1] (setting [8]) and -13.2% in test [1] (setting [9]). Besides, in the test with astro, the Potency entry was “inactive”.

With `CO[C@H]1C[C@H](O[C@H]2[C@H](C)[C@@H](O[C@@H]3O[C@H](C)C[C@H](N(C)C)[C@H]3OC(C)=O)[C@@H](C)C[C@]3(CO3)C(=O)[C@H](C)[C@@H](OC(C)=O)[C@@H](C)[C@@H](C)OC(=O)[C@@H]2C)O[C@@H](C)[C@@H]1OC(C)=O`, the activity, negative = cell killing was -16.4% in test [1] (setting [6]), -6.68% in test [1] (setting [7]), -16.6% in test [1] (setting [8]) and -20.4% in test [1] (setting [9]). The Potency result in the test with astro was “inactive”.
